This note sets out measurements from PubChem BioAssay (EPA / NIEHS).

Experiment [1] is described as follows: ATG_PPRE_CIS: Attagene CIS-FACTORIAL HepG2 Assay for human Peroxisome Proliferator-activated Response Element (PPRE) (AID 2282958). As to conditions: HepG2 PPRE cis-element reporter, Attagene transcription factor profiling; actives raise or lower the signal. The essentials: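 After human HepG2 hepatoma cells were transiently transfected with cis-promoter reporter constructs, they were exposed to test chemicals for 24 hours. Reporter RNA was then reverse-transcribed, PCR-amplified, FAM-labeled, HpaI-digested and quantified by capillary electrophoresis.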

Experiment [2] is described as follows: ATG_RORE_CIS: Attagene CIS-FACTORIAL HepG2 Assay for human RAR-related Orphan Receptor Element (RORE) (AID 2282959). As to conditions: HepG2 Attagene cis-factorial RORE reporter, mRNA; actives raise or lower the signal. Put shortly:
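Measured here: transcript induction of a cis-regulated reporter in HepG2 cells transiently transfected via FuGene 6. After 24 h, RNA was processed by RT-PCR and fluorescent capillary electrophoresis; DMSO defined baseline activity.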

Experiment [3] is described as follows: ATG_Sox_CIS: Attagene CIS-FACTORIAL HepG2 Assay for human SRY-box transcription factor (SOX) (AID 2282960). The following applies: HepG2 Attagene cis-factorial SOX reporter, mRNA; actives raise or lower the signal. The essentials:
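Using transiently transfected HepG2 cells, reporter transcription driven by cis elements was assessed 24 h after dosing. Signal was fluorescence of capillary-separated RT-PCR products, with DMSO defining baseline activity.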

Experiment [4] concerns the target Transcription factor Sp1 (Homo sapiens) (UniProt P08047). The experiment is described as follows: ATG_Sp1_CIS: Attagene CIS-FACTORIAL HepG2 Assay for human Specificity Protein 1 (Sp1) (AID 2282961). As to conditions: HepG2 Sp1 cis-reporter transcription, actives raise or lower the signal. The essentials: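 After transient transfection of HepG2 cells with cis-promoter reporter units and 24 h chemical treatment, reporter transcripts were quantified by RT-PCR and capillary electrophoresis fluorescence. Gain- and loss-of-signal fitted against DMSO.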

The nature of experiment [5]: ATG_SREBP_CIS: Attagene CIS-FACTORIAL HepG2 Assay for human Sterol Regulatory Element Binding (SREBP) (AID 2282962). The following applies: HepG2 Attagene cis-factorial SREBP reporter, mRNA; actives raise or lower the signal. Put shortly: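 Transfected HepG2 (cis-regulated reporter library, endogenous TFs) → compound 24 h → total RNA → oligo(dT) RT → reporter-specific PCR → FAM primer extension, HpaI cut → CE fluorescence. Fit bidirectional vs DMSO.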

The target of experiment [6] is Signal transducer and activator of transcription 3 (Homo sapiens) (UniProt P40763). Description: ATG_STAT3_CIS: Attagene CIS-FACTORIAL HepG2 Assay for human Signal Transducer and Activator of Transcription 3 (STAT3) (AID 2282963). The following applies: HepG2, Attagene cis-factorial STAT3 reporter transcription; actives raise or lower the signal. The essentials:
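Transcript-level reporter assay. HepG2 transient MRTU transfection, 24 h exposure, fluorescence detection after RT-PCR and CE; DMSO baseline.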

The nature of experiment [7]: ATG_TA_CIS: Attagene CIS-FACTORIAL HepG2 Assay for human TA Basal Promoter (AID 2282964). The following applies: HepG2 Attagene CIS-factorial TA basal promoter reporter; actives raise or lower the signal. Put shortly:
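Multiplexed mRNA reporter assay, HepG2, 24 h. Reporter cDNA amplified, 6-FAM primer-extended, HpaI-cut, CE-sized; DMSO = negative control and baseline.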

Experiment [8] is described as follows: ATG_TCF_b_cat_CIS: Attagene CIS-FACTORIAL HepG2 Assay for human T-Cell-Factor with beta-catenin (TCF/b-cat) (AID 2282965). The following applies: HepG2 TCF/beta-catenin cis-reporter transcription, actives raise or lower the signal. Put shortly:
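HepG2 cells transiently transfected with multiple cis-promoter-regulated reporter transcription units, so endogenous transcription factor activity is measured. Reporter mRNA read 24 hours after dosing by RT-PCR, fluorescent labelling and capillary electrophoresis; bidirectional fitting against DMSO.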

The nature of experiment [9]: ATG_TAL_CIS: Attagene CIS-FACTORIAL HepG2 Assay for human TAL Basal Promoter (AID 2282966).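 Further: background control endpoint measuring basal TAL promoter reporter mRNA not a specific factor.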 As to conditions: HepG2 Attagene cis-factorial TAL promoter reporter; actives raise or lower the signal. Put shortly:
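In this cell-based multiplex, HepG2 liver cells bearing cis-promoter reporter constructs are dosed for 24 hours. Total RNA is reverse-transcribed and amplified, labelled fragments are sized by capillary electrophoresis, and signal changes are fitted bidirectionally versus DMSO.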

The nature of experiment [10]: ATG_TGFb_CIS: Attagene CIS-FACTORIAL HepG2 Assay for human Transforming Growth Factor (TGF) (AID 2282967). As to conditions: HepG2 Attagene CIS TGFb reporter, mRNA transcription; actives raise or lower the signal. The essentials:
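Transcript-level reporter readout: HepG2 transfectants, 24 h exposure, RNA to cDNA, reporter-specific PCR, fluorescent primer extension, capillary sizing against ROX standards. Gain- or loss-of-signal relative to DMSO.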

Experiment [11] addresses Estrogen receptor (Homo sapiens) (UniProt P03372). Description: ATG_ERa_TRANS: Attagene TRANS-FACTORIAL HepG2 Assay for human Estrogen Receptor alpha (ERa) (AID 2282970; active means hit-call score of the fitted dose curve at least 0.9, where 1 is the maximum). As to conditions: HepG2 Attagene TRANS ERa GAL4 reporter, mRNA. The essentials:
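After 24 h of compound treatment, RNA from HepG2 cells bearing transfected GAL4-UAS reporter constructs is converted to cDNA, amplified and fluorescently labelled. Capillary electrophoresis resolves the ERa-linked reporter; DMSO serves as negative control.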

For experiment [12], the target named is Steroid hormone receptor ERR1 (Homo sapiens) (UniProt P11474). Description: ATG_ERRa_TRANS: Attagene TRANS-FACTORIAL HepG2 Assay for human Estrogen-Related Receptor alpha (ERRa) (AID 2282971; active means hit-call score of the fitted dose curve at least 0.9, where 1 is the maximum). The following applies: HepG2 Attagene TRANS reporter, ERRa transactivation. Put shortly:
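Transfected HepG2, 24 h dosing, ERRa-Gal4 chimera driving GAL4-UAS reporter. Readout: reporter mRNA via RT-PCR plus capillary electrophoresis (fluorescence). Positive direction vs DMSO control.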

The nature of experiment [13]: ATG_M_19_TRANS: Attagene TRANS-FACTORIAL HepG2 Assay for M19 Transcription Factor (Internal Marker) (AID 2282974; active means hit-call score of the fitted dose curve at least 0.9, where 1 is the maximum). The following applies: HepG2 Attagene TRANS-FACTORIAL M19 internal marker reporter. The essentials:
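Gain-of-signal in reporter mRNA, relative to DMSO, was scored from capillary electrophoresis fluorescence. HepG2 cells carried transiently transfected multiple reporter transcription units and were incubated with test chemicals for 24 h.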

Experiment [14] has as its target Estrogen-related receptor gamma (Homo sapiens) (UniProt P62508). Description: ATG_ERRg_TRANS: Attagene TRANS-FACTORIAL HepG2 Assay for human Estrogen-Related Receptor gamma (ERRg) (AID 2282977; active means hit-call score of the fitted dose curve at least 0.9, where 1 is the maximum;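 further: hits increase reporter signal over DMSO so potencies reflect activators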). The following applies: HepG2 Attagene TRANS reporter, ERRg transactivation. The essentials: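 HepG2 cells transiently transfected with multiplexed GAL4-UAS reporter units driven by chimeric NR-Gal4 proteins; 24 h exposure. Reporter mRNA quantified by RT-PCR, fluorescent labelling, HpaI digestion and capillary electrophoresis; gain of signal vs DMSO.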

Experiment [15] in a line: ATG_VDRE_CIS: Attagene CIS-FACTORIAL HepG2 Assay for human Vitamin D Receptor Element (VDRE) (AID 2282968). The following applies: HepG2 VDRE cis-reporter transcription, actives raise or lower the signal. The essentials:
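RT-PCR/CE readout of reporter mRNA; HepG2, transient transfection, 24 h dosing; DMSO baseline; bidirectional analysis.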

The target in experiment [16] is X-box-binding protein 1 (Homo sapiens) (UniProt P17861). The experiment is described as follows: ATG_Xbp1_CIS: Attagene CIS-FACTORIAL HepG2 Assay for human X-box Binding Protein 1 (XBP1) (AID 2282972). The following applies: HepG2 XBP1 cis-element reporter, Attagene multiplex; actives raise or lower the signal. The essentials: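 HepG2, transient MRTU transfection (cis-promoter driven), 24 h compound exposure. Total RNA → oligo(dT) RT → PCR → 6-FAM labeling → HpaI cut → CE. Bidirectional fit vs DMSO.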
Chain of X-box-binding protein 1 (Homo sapiens) (P17861 whole entry, looked up): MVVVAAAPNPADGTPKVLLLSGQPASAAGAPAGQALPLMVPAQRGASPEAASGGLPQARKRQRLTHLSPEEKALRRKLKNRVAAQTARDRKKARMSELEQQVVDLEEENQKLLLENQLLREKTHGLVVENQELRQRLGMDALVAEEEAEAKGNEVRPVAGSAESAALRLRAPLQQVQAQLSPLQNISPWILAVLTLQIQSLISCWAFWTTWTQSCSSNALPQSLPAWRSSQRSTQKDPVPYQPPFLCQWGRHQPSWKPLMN

Experiment [17] addresses Glucocorticoid receptor (Homo sapiens) (UniProt P04150). The experiment is described as follows: ATG_GR_TRANS: Attagene TRANS-FACTORIAL HepG2 Assay for human Glucocorticoid Receptor (GR) (AID 2282978; active means hit-call score of the fitted dose curve at least 0.9, where 1 is the maximum;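 further: activators score as hits since higher reporter transcript over DMSO is fitted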). As to conditions: HepG2 Attagene TRANS GR reporter, mRNA transcription. The essentials: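 HepG2 transient transfection, multiple reporter units, GAL4-UAS under NR-GAL4 chimera control. 24 h treatment. Reporter mRNA by RT-PCR/CE fluorescence, DMSO as negative control.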

The target in experiment [18] is Bile acid receptor (Homo sapiens) (UniProt Q96RI1). The experiment is described as follows: ATG_FXR_TRANS: Attagene TRANS-FACTORIAL HepG2 Assay for Farnesoid X Receptor (FXR) (AID 2282979; active means hit-call score of the fitted dose curve at least 0.9, where 1 is the maximum;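 further: hits raise reporter mRNA above DMSO so AC50 marks FXR activation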). The following applies: HepG2 Attagene TRANS FXR-GAL4 reporter transcription. The essentials: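 Read-out: fluorescent reporter transcripts quantified by capillary electrophoresis after RT-PCR of total RNA. Source cells were HepG2 transiently carrying chimeric NR-GAL4 plus GAL4-UAS reporter units, dosed 24 h. Activity fitted upward relative to DMSO baseline.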
Chain of Bile acid receptor (Homo sapiens) (Q96RI1 whole entry, looked up, the tested form may be a part): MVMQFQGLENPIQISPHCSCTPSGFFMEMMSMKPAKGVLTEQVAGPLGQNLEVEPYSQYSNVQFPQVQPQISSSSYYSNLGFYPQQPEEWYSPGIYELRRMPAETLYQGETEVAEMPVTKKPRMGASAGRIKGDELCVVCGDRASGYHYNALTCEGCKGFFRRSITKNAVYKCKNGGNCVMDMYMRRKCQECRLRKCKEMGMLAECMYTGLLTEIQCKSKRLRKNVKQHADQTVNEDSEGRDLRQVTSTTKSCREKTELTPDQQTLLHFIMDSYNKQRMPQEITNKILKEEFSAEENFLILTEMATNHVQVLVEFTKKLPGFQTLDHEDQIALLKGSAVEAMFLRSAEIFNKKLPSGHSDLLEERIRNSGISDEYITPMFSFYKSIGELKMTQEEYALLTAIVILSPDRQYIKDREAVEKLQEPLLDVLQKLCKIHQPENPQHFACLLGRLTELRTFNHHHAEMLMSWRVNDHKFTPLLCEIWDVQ

Experiment [19] in a line: ATG_GAL4_TRANS: Attagene TRANS-FACTORIAL HepG2 Assay for GAL4 (Internal Marker) (AID 2282976; active means hit-call score of the fitted dose curve at least 0.9, where 1 is the maximum). As to conditions: HepG2 Attagene TRANS GAL4 internal marker reporter. Put shortly: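 RT-PCR/capillary electrophoresis readout of reporter mRNA. HepG2, transient MRTU transfection (GAL4-UAS reporters), 24 h compound exposure. Background-control endpoint, positive direction vs DMSO baseline.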

The target in experiment [20] is Nuclear receptor subfamily 1 group I member 3 (Homo sapiens) (UniProt Q14994). Description: ATG_CAR_TRANS: Attagene TRANS-FACTORIAL HepG2 Assay for human Constitutive Androstane Receptor (CAR) (AID 2282969; active means hit-call score of the fitted dose curve at least 0.9, where 1 is the maximum;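 further: activators raise reporter mRNA above DMSO so AC50 marks induction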). As to conditions: HepG2 Attagene TRANS-FACTORIAL CAR reporter. The essentials: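 HepG2 cells transiently transfected with multiplexed GAL4-UAS reporter units expressing chimeric NR-Gal4 proteins; compound exposure 24 h. Reporter mRNA measured by RT-PCR, 6-FAM labelling, HpaI digestion and capillary electrophoresis; gain-of-signal fitted against DMSO baseline.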
Chain of Nuclear receptor subfamily 1 group I member 3 (Homo sapiens) (Q14994 whole entry, looked up, the tested form may be a part): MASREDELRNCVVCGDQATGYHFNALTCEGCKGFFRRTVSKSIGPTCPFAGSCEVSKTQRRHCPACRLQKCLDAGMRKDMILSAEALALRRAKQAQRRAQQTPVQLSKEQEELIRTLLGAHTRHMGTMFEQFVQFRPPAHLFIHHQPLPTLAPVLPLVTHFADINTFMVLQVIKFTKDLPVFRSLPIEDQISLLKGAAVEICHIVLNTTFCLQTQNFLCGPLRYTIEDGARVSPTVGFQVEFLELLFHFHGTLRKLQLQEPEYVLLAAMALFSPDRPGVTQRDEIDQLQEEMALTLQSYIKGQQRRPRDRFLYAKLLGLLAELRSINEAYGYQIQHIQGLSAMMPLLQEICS

By AC50 is commonly meant the concentration giving half of the maximal activity seen.

Records with an inconclusive call do not appear. The source made the active and inactive calls. How the source made its calls, unless noted: active means hit-call score of the fitted dose curve at least 0.9, where 1 is the maximum; inactive means score below 0.9.

Chain of Estrogen receptor (Homo sapiens) (P03372 whole entry, looked up, the tested form may be a part): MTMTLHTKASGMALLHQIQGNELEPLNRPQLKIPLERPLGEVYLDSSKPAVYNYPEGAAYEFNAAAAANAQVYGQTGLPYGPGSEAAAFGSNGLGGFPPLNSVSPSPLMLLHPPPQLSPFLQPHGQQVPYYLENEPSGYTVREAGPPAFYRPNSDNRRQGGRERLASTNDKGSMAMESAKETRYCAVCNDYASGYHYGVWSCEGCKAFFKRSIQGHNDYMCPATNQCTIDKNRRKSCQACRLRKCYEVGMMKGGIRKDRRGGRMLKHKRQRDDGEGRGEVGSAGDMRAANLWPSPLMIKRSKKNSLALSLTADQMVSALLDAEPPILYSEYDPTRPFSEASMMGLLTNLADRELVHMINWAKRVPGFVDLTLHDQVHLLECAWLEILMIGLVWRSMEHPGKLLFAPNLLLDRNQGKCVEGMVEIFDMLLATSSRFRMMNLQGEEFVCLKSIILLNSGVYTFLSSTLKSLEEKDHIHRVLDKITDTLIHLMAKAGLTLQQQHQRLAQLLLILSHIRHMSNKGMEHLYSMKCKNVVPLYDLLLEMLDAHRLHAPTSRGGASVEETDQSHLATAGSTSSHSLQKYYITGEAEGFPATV
Chain of Transcription factor Sp1 (Homo sapiens) (P08047 whole entry, looked up): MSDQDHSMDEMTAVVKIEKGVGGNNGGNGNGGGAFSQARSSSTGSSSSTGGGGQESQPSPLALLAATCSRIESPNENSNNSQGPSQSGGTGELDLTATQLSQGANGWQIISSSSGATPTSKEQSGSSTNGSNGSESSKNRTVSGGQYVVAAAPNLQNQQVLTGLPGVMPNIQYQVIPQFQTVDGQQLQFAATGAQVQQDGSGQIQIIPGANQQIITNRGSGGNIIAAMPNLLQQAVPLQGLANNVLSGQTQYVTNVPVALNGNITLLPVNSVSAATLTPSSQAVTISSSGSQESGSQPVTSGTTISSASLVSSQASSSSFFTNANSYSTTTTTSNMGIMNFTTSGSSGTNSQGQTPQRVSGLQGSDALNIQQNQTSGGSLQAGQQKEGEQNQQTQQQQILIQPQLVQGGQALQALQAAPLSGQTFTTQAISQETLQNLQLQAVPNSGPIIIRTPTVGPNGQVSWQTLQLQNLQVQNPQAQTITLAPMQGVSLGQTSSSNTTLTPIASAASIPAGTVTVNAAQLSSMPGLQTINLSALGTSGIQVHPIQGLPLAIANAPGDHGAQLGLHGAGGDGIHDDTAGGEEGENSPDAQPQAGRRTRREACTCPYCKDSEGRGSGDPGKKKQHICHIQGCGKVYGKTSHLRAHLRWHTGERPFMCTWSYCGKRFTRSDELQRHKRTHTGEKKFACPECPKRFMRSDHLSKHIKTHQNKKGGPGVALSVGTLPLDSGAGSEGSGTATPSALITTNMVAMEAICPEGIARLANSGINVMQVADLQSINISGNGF
Chain of Signal transducer and activator of transcription 3 (Homo sapiens) (P40763 whole entry, looked up): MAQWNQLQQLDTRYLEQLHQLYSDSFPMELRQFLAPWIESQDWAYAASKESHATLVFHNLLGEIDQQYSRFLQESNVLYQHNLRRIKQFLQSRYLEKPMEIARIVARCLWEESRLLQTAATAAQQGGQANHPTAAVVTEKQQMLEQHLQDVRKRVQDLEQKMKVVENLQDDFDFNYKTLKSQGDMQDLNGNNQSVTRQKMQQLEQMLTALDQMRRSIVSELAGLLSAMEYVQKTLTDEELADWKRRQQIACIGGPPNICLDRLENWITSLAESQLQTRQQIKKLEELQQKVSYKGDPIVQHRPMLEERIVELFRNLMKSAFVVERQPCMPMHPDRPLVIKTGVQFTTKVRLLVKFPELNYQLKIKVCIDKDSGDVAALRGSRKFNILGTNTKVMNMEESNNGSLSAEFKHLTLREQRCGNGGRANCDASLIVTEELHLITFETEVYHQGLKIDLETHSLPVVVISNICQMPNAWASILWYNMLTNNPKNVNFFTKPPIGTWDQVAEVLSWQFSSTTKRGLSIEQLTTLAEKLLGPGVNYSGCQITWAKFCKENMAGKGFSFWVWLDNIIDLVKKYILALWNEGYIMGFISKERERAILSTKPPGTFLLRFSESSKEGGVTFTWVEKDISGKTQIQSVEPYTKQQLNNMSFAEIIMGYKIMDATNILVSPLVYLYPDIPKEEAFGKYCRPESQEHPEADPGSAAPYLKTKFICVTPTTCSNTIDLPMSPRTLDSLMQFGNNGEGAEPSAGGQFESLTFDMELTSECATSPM
Chain of Glucocorticoid receptor (Homo sapiens) (P04150 whole entry, looked up, the tested form may be a part): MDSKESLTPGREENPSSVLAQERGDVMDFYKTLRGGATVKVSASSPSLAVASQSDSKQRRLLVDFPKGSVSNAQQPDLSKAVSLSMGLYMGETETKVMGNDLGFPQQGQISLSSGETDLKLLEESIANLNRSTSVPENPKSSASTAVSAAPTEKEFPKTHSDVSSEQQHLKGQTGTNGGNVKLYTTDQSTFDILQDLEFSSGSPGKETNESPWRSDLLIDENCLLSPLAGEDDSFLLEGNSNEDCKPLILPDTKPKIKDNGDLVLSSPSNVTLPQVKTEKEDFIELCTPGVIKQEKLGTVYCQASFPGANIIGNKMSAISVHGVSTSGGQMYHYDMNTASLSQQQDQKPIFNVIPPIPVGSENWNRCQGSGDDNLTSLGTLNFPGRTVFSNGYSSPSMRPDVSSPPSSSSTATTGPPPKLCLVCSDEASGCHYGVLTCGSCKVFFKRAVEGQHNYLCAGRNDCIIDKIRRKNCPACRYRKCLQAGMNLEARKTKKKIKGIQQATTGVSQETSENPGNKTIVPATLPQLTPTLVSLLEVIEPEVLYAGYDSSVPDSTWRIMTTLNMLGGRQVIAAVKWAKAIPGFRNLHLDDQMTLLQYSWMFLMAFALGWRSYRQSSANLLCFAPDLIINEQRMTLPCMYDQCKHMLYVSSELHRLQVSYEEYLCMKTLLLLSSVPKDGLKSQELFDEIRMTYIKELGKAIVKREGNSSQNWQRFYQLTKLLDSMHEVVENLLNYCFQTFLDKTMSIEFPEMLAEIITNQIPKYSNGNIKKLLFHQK
Chain of Estrogen-related receptor gamma (Homo sapiens) (P62508 whole entry, looked up, the tested form may be a part): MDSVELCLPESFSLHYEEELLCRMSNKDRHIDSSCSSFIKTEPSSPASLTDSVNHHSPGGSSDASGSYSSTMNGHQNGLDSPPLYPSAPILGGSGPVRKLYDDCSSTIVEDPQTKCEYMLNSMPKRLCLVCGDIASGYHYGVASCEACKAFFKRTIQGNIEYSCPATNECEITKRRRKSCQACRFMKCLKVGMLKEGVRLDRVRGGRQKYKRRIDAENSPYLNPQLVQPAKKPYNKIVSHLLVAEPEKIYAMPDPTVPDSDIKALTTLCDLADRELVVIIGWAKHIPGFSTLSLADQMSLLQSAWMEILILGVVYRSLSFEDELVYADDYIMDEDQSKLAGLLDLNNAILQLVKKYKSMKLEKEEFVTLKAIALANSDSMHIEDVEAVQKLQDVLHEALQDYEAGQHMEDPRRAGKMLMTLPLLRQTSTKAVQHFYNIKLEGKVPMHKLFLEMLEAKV
Chain of Steroid hormone receptor ERR1 (Homo sapiens) (P11474 whole entry, looked up, the tested form may be a part): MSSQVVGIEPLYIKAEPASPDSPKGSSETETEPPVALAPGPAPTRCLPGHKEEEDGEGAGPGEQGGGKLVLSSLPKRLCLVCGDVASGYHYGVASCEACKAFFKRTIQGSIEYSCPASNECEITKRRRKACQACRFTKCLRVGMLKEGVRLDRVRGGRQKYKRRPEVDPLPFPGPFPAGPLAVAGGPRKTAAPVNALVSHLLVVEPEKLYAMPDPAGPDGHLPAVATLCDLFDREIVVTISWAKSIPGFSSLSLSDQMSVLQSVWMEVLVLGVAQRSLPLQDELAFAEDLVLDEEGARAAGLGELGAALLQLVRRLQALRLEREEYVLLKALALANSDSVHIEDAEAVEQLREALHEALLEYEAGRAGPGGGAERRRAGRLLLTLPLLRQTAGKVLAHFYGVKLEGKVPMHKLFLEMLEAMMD

As to `COc1ccc(C(=O)Nc2nc3ccccc3c(NCc3ccccc3)c2C#N)cc1`, the results for the AC50 in [1] and in experiment [5] were 1.68 µM (active) and 4.43 µM (active), respectively. Also, the compound was classed as inactive in experiment [2], in experiment [3], in experiment [4], in experiment [6], in [7] and in experiment [8]. In addition, the compound was classed as inactive in experiment [9], in experiment [10], in experiment [11], in [12], in experiment [13] and in experiment [14].
On to `CS(=O)(=O)c1ccc([C@@H](C[C@H]2CCC(=O)C2)C(=O)Nc2cnccn2)cc1Cl`, for which the result in experiment [1], in experiment [2], in experiment [3], in experiment [4], in experiment [6] and in experiment [7] was inactive. In addition, the result in [8], in experiment [9], in experiment [10], in [15], in experiment [11] and in experiment [16] was inactive. Moreover, the compound was classed as inactive in experiment [13] and in experiment [17].
As to `CC(C)COC(=O)CCCCC(=O)OCC(C)C`, the compound was called inactive in [1], in experiment [2], in experiment [3], in [4], in experiment [6] and in experiment [7]. The call in experiment [8], in experiment [9], in experiment [10], in [15], in experiment [16] and in experiment [13] was inactive. For the same compound, the result in [18] was inactive.
With `CN(C)CCCN(C)CCCN(C)C`, the call in experiment [1], in [2], in [3], in experiment [4], in experiment [6] and in [7] was inactive. The result in [8], in experiment [9], in [10], in experiment [11], in [13] and in experiment [18] was inactive.
As for `CC1(C)C(=O)NC(=O)N1CO`, the compound was called inactive in [1], in experiment [2], in experiment [3], in experiment [4], in [6] and in [7]. Besides, the compound was called inactive in experiment [8], in experiment [9], in [10], in [15], in experiment [16] and in experiment [13]. In addition, the compound was classed as inactive in experiment [19] and in experiment [17]. In addition, the AC50 in [11] is 123 µM (active).
As for `CC(=O)OC1CC(C)OC(C)O1` (configuration not stated), the compound was called inactive in experiment [1], in [2], in [3], in [4], in experiment [6] and in experiment [7]. Besides, the compound was classed as inactive in experiment [8], in experiment [9], in experiment [10], in [20], in experiment [12] and in experiment [13]. The call in experiment [19], in [14] and in experiment [18] was inactive.
`O=C1NC(=O)C(c2ccccc2)(c2ccccc2)N1`: the result in experiment [1], in experiment [2], in experiment [3], in [4], in experiment [5] and in [6] was inactive. The compound was called inactive in [7], in experiment [8], in [9], in experiment [10] and in experiment [17].
As for `NC(=Nc1ccccc1)Nc1ccccc1`, the outcome in experiment [1], in experiment [3], in [4], in experiment [6], in [7] and in experiment [9] was inactive. Moreover, the call in [10], in experiment [11], in experiment [13], in [17] and in experiment [18] was inactive. Moreover, the AC50 in [2] is 29.5 µM (active); in experiment [8], 6.54 µM (active).
